Screening data (PubChem BioAssay)
Sampled rows, rich in hits. Any-hit rate of the full collection: about 3.5%.
MITF primary – MITF inhibitors, primary screen, biochemical, AlphaScreen, human. Microphthalmia-associated transcription factor (Homo sapiens), O75030. inhibition, % at 2.6 µM. AlphaScreen MITF homodimerization, bead proximity signal. AID 1259374, 2018. hit rate 0.91% among 650,000; in the data active = inhibition above about 50%;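 also: 0% = vehicle wells with protein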
GPR151 ag – activators of human GPR151, primary screen, cell-based, PathHunter beta-arrestin, luminescence. G-protein coupled receptor 151 (Homo sapiens), Q8TDV0. activation, % at 11.2 µM. PathHunter beta-arrestin GPR151 cells. hit rate 1% among 650,000; in the data active = activation above about 4.9%;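 also: 0% = median of compound wells and 100% = cells with positive control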
FBW7 act – FBW7 E3 ligase activators, primary screen, biochemical, AlphaScreen, human; F-box/WD repeat-containing protein 7 (Homo sapiens), Q969H0; AlphaScreen FBW7–phospho-cyclin E peptide binding, activator screen; normalized activity (activation), % at 26.1 µM; hit rate 0.13% among 650,000; in the data active = normalized activity above about 1.9%;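 also: purified mutant Fbw7 with reduced substrate affinity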
Target sequence (Q969H0 whole entry, looked up): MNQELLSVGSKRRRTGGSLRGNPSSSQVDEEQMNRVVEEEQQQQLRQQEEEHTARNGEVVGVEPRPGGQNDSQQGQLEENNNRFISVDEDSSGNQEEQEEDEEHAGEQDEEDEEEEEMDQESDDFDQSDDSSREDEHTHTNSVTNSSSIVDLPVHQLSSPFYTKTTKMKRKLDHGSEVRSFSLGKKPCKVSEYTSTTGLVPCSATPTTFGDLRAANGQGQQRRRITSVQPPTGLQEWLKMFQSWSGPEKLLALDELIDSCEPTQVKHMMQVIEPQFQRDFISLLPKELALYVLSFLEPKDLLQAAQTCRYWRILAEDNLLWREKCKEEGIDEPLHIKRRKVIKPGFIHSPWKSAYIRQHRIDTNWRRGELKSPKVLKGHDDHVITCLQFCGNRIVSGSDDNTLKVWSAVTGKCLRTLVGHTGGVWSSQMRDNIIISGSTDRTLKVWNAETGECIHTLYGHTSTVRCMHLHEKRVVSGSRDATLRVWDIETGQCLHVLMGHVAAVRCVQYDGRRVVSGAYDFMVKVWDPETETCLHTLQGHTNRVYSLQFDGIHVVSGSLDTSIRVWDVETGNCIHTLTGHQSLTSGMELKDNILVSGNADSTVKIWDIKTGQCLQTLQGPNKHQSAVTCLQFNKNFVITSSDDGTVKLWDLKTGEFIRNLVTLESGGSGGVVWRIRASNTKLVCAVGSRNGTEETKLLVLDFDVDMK
TEAD-YAP inh – TEAD-YAP interaction inhibition, primary screen, TEAD-YAP interaction inhibitor project, luminescence, HEK-TIYL cells; hit rate 1.4% among 640,000; inhibition, % at 9.12 µM; TEAD-Gal4/YAP UAS-luciferase luminescence; in the data active = inhibition above about 32%;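 also: 0% = median of test compound wells and 100% = reference inhibitor wells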
GPR151 confirm – GPR151 activators, triplicate retest, confirmation, cell-based, PathHunter beta-arrestin, luminescence | AID 1508609, 2020 | activation, % at 11.2 µM | 6,700 tested, under 10 active | GPR151 PathHunter beta-arrestin cells, 90 min; % of EA-reagent control over plate median | shares compounds with GPR151 ag;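 active = mean percent activation across replicates above the confirmation screen cutoff of 4.91%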
GPR119 counter – GPR119 activators in beta-arrestin cells, counter-screen for GPR151 activator project, cell-based, PathHunter beta-arrestin, luminescence, triplicate; hit rate 0.3% among 6,700; 90 min; 0 = compound-well median, 100 = enzyme-acceptor control; shares compounds with GPR151 ag; activation, % at 11.2 µM;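 active = mean percent activation in the counterscreen above 29.09%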;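 also: counterscreen on off-target GPR119 to flag nonselective hits from the GPR151 activator screen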
Active calls of the source: *.

For COc1ccccc1NC1CC(=O)N(c2ccc(Br)cc2)C1=O (configuration not stated) the results were MITF primary -4.7, GPR151 ag 0.3, FBW7 act 0.0 and TEAD-YAP inh 6.4.
Cc1ccc(Nc2nc(CSc3nnnn3C)cs2)cc1 was read as MITF primary 0.8, GPR151 ag 0.3, FBW7 act -0.2 and TEAD-YAP inh -42.4.
For O=C(Nc1nnc(SCc2cccc(C(F)(F)F)c2)s1)C1CC1 the results were MITF primary 9.0, GPR151 ag 1.5, FBW7 act 0.1 and TEAD-YAP inh 0.8.
For CC(C)N(Cc1nc(-c2ccccc2)no1)C(=O)CCCN1C(=O)c2ccccc2C1=O the results were MITF primary 14.2, GPR151 ag 11.2*, FBW7 act 0.0, TEAD-YAP inh 9.2, GPR151 confirm -0.4 and GPR119 counter -3.8.
Screening CC(C)CC1NC(=O)N(Cc2ccc(CN3C(=O)NC(CC(C)C)C3=O)cc2)C1=O (configuration not stated) returned MITF primary 1.0, GPR151 ag -0.6, FBW7 act 0.1 and TEAD-YAP inh 1.3.
Screening O=C1C(=O)N(c2nc3ccccc3s2)C(c2ccccc2)/C1=C(\O)c1ccccc1 (configuration not stated) returned MITF primary 8.9, GPR151 ag 4.9*, FBW7 act 0.0, TEAD-YAP inh 11.8, GPR151 confirm 1.2 and GPR119 counter 14.8.
`Cc1nn(-c2ccccc2)c2c1C(c1ccnc3ccccc13)C(C#N)=C(N)O2` (configuration not stated) gave MITF primary 4.9, GPR151 ag -0.2, FBW7 act -0.1 and TEAD-YAP inh 5.6.
`O=[N+]([O-])c1cc(Cl)c(O)c2ncccc12` gave MITF primary 37.2, GPR151 ag -1.2, FBW7 act -0.2 and TEAD-YAP inh 9.5.
For O=C(c1ccc2c(=O)n(CCc3ccccc3)c(=S)[nH]c2c1)N1CCN(c2ccccc2)CC1 the results were MITF primary -3.7, GPR151 ag 6.3*, FBW7 act 0.2, TEAD-YAP inh -2.2, GPR151 confirm 0.0 and GPR119 counter 13.2.
`Cc1ccccc1-n1c(-c2ccc(Cl)cc2)n[nH]c1=S` gave MITF primary 8.2, GPR151 ag 0.6, FBW7 act 0.0 and TEAD-YAP inh -9.3.
For O=C(Nc1ccccc1F)C1CCN(C(=O)Cc2ccccc2)CC1 the results were MITF primary 3.0, GPR151 ag 5.4*, FBW7 act -0.2, TEAD-YAP inh 1.4, GPR151 confirm -0.7 and GPR119 counter -11.7.
`O=C(CSc1nc2nc[nH]c2c(=O)[nH]1)c1ccc2c(c1)OCCO2` gave MITF primary 2.6, GPR151 ag 0.2, FBW7 act -0.2 and TEAD-YAP inh 11.2.
CCOC(CNCc1c(C(=O)O)n(Cc2ccc(C)cc2)c2ccccc12)OCC was read as MITF primary 13.6, GPR151 ag 0.2, FBW7 act -0.2 and TEAD-YAP inh 10.4.
For CCn1c(SCC(N)=O)nc2ccc(Br)cc2c1=O the results were MITF primary 0.5, GPR151 ag 5.4*, FBW7 act 0.0, TEAD-YAP inh -1.7, GPR151 confirm -0.4 and GPR119 counter -5.1.
`C/C(=N/NS(=O)(=O)c1ccc(C)cc1)c1c(O)c2ccccc2oc1=O` gave MITF primary 9.4, GPR151 ag 5.4*, FBW7 act 0.1, TEAD-YAP inh 9.2, GPR151 confirm -1.5 and GPR119 counter -11.0.
Screening COc1cc(C=O)ccc1Oc1nc2ccccc2n2cnnc12 returned MITF primary 9.2, GPR151 ag 5.8*, FBW7 act 0.0, TEAD-YAP inh 1.0, GPR151 confirm 0.9 and GPR119 counter 14.6.
`COc1ccc(O)c(CN(C)CCN(C)C)c1` gave MITF primary 8.2, GPR151 ag 7.2*, FBW7 act 0.6, TEAD-YAP inh 10.5, GPR151 confirm -0.5 and GPR119 counter -8.9.
Screening CCC(C(=O)O)n1c(O)c(/C=C2\C=Nc3ccccc32)sc1=S (configuration not stated) returned MITF primary 12.9, GPR151 ag 9.1*, FBW7 act 0.2, TEAD-YAP inh 3.4, GPR151 confirm 0.6 and GPR119 counter 12.5.
Screening CC1(C)Oc2ccc3ccc(=O)oc3c2/C(=C\O)C1=O returned MITF primary -1.9, GPR151 ag 0.1, FBW7 act 0.2 and TEAD-YAP inh -5.7.
For O=C(CSCc1ccco1)c1cc2ccccc2o1 the results were MITF primary 5.4, GPR151 ag -0.5, FBW7 act -0.2 and TEAD-YAP inh -43.7.
For Fc1ccc(-c2cc(NC3CC3)nc(-c3ccncc3)n2)cc1 the results were MITF primary 3.8, GPR151 ag 1.6, FBW7 act 0.0 and TEAD-YAP inh 13.6.
Screening Cc1cccc(N2CC(C(=O)OCC(=O)Nc3ccccc3C(F)(F)F)CC2=O)c1C (configuration not stated) returned MITF primary 7.5, GPR151 ag -0.5, FBW7 act 0.1 and TEAD-YAP inh 2.8.
`CCCC1=NN2C(=N)/C(=C/c3cc(Br)c(OCc4ccccc4F)c(OCC)c3)C(=O)N=C2S1` gave MITF primary -9.9, GPR151 ag -1.0, FBW7 act 0.1 and TEAD-YAP inh -2.8.
`CCOC(=O)c1cccc(NC(=O)c2ccccc2OCC)c1` gave MITF primary 8.5, GPR151 ag 5.5*, FBW7 act 0.2, TEAD-YAP inh -3.8, GPR151 confirm -0.3 and GPR119 counter -4.8.
`O=C(N/N=C/c1ccccc1[N+](=O)[O-])c1cccc2ccccc12` gave MITF primary 0.2, GPR151 ag 7.4*, FBW7 act -0.2, TEAD-YAP inh 3.5, GPR151 confirm -0.1 and GPR119 counter 3.5.
O=C(C1CCN(Cc2ccc3c(c2)OCO3)CC1)N1CCOCC1 was read as MITF primary 25.6, GPR151 ag 5.2*, FBW7 act 0.0, TEAD-YAP inh -3.7, GPR151 confirm -0.3 and GPR119 counter 10.4.
Cc1c(N=Nc2ccc([N+](=O)[O-])cc2S(=O)(=O)O)co[n+]1[O-] was read as MITF primary 5.3, GPR151 ag 1.3, FBW7 act -0.2 and TEAD-YAP inh 1.6.
COc1ccc(/C(=N/O)C(C)(C)NO)cc1 was read as MITF primary -2.5, GPR151 ag 5.1*, FBW7 act -0.2, TEAD-YAP inh 6.8, GPR151 confirm -0.6 and GPR119 counter -1.6.
